In PubChem BioAssay (NCI):
The panel holds about 79,000 compounds, 15% with a hit somewhere; the sample as a whole holds those more often. A number with no mark means an inactive call. The source made the active and inactive calls. No stated cut-off is given here; in the data, active means growth inhibition above about 70%; inactive means the rest.

Legend:
[1] = NCI Yeast Anticancer Drug Screen. Data for the rad50 strain (AID 155);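 further: 0% = growth of vehicle-only cultures of the same strain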; conditions: S. cerevisiae rad50 strain growth inhibition, hits give high values
Summary of the method: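 Growth of the mutant yeast was measured after compound exposure and referenced to vehicle-treated cultures.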

[2] = NCI Yeast Anticancer Drug Screen. Data for the mec2-1 strain (AID 157); conditions: S. cerevisiae mec2-1 strain, hits give high values
Summary of the method: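 Compounds were applied to mec2-1 yeast cells. Their growth was then compared with that of vehicle-treated cultures to give growth inhibition.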

[3] = NCI Yeast Anticancer Drug Screen. Data for the sgs1 mgt1 strain (AID 161);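 further: 0% = growth of cultures given vehicle only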; conditions: S. cerevisiae sgs1 mgt1 strain, hits give high values
Summary of the method: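 Compounds are added to genetically altered yeast, and growth is compared with cultures given vehicle alone to give percent inhibition.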

[4] = NCI Yeast Anticancer Drug Screen. Data for the cln2 rad14 strain (AID 165);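 further: 0% = growth equal to vehicle treated cultures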; conditions: S. cerevisiae cln2 rad14 strain, hits give high values
Summary of the method: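 Strain: cln2 rad14 yeast, altered in cell cycle control and DNA damage repair. Read-out: growth inhibition vs vehicle.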

[5] = NCI Yeast Anticancer Drug Screen. Data for the bub3 strain (AID 167); conditions: S. cerevisiae bub3 mutant strain, hits give high values
Summary of the method: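 Whole-cell yeast assay. The mutant strain was incubated with compounds, and growth inhibition was determined by comparison with vehicle-treated cells.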

[6] = NCI Yeast Anticancer Drug Screen. Data for the mlh1 rad18 strain (AID 175); conditions: S. cerevisiae mlh1 rad18 strain growth inhibition, hits give high values
Summary of the method: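 A repair-deficient yeast strain is exposed to test compound, and growth is scored relative to vehicle-treated controls.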

[7] = at 5.0 µM (retest, dose inferred, filed as 0.5)
[8] = at 50.0 µM (retest, dose inferred, filed as 5.0)

Row | SMILES | growth inhibition [1, 7] | growth inhibition [1, 8] | growth inhibition ([1]; at 50.0 µM) | growth inhibition [2, 7] | growth inhibition [2, 8] | growth inhibition ([2]; at 50.0 µM) | growth inhibition [3, 7] | growth inhibition [3, 8] | growth inhibition ([3]; at 50.0 µM) | growth inhibition [4, 7] | growth inhibition [4, 8] | growth inhibition ([4]; at 50.0 µM) | growth inhibition [5, 7] | growth inhibition [5, 8] | growth inhibition ([5]; at 50.0 µM) | growth inhibition [6, 7] | growth inhibition [6, 8] | growth inhibition ([6]; at 50.0 µM)
1 | C[C@]12CC[C@H](O)C[C@@H]1CC[C@@H]1[C@@H]2C(=O)C[C@]2(C)C3=CC(=O)O[C@H]3C[C@@H]12 | 40% | 97% (active) | 98.2% (active) | 27% | 98% (active) | 91% (active) | 32% | 98% (active) | 94% (active) | -3% | 94% (active) | 57.6% | 11% | 97% (active) | 92.6% (active) | 34% | 98% (active) | 96.8% (active)
2 | COc1cc2c(cc1OC)C(Cl)C(c1ccc(F)cc1)=C2Cl (configuration not stated) | -23% | 0% | 17.8% | 5% | 3% | 10.4% | -4% | -3% | -5.35% | -3% | 6% | 10.4% | -2% | 4% | 45.2% | 0% | -1% | -3.4%
3 | N#CCCN(CCCN1CCOCC1)C(=S)Nc1cccc(C(F)(F)F)c1 | 34% | 44% | 42.9% | 23% | 33% | 35.8% | 41% | 37% | 71.1% (active) | 41% | 60% | 59.5% | 49% | 58% | 49.8% | 48% | 61% | 36%
4 | CCCCCCCCCCCCCCCCN(CC)CC | 99% (active) | 99% (active) | 99.6% (active) | 99% (active) | 99% (active) | 99.7% (active) | 99% (active) | 100% (active) | 99.4% (active) | 97% (active) | 99% (active) | 99.3% (active) | 98% (active) | 99% (active) | 99.7% (active) | 99% (active) | 99% (active) | 99.6% (active)
5 | Nc1nnc(-c2cc([N+](=O)[O-])cc([N+](=O)[O-])c2)o1 | -16% | -2% | 22.8% | -4% | -5% | 14.6% | -1% | 14% | 15.1% | 6% | 20% | -20.2% | 3% | 7% | -19.2% | -21% | 3% | 31.9%
6 | O=C(CNC(=O)OCc1ccccc1)Oc1ccc([N+](=O)[O-])cc1 | -9% | -1% | 22.1% | -1% | 38% | 58.4% | 3% | 7% | 48.6% | -42% | -56% | -60.2% | -5% | 0% | 64.2% | 12% | 36% | 73.7% (active)
7 | CCN(CC)CCOC(=O)c1ccc(N=Nc2cc(Cl)c(C)cc2O)cc1 | 26% | 98% (active) | 99.3% (active) | 29% | 99% (active) | 99.2% (active) | 55% | 99% (active) | 95.2% (active) | 13% | 98% (active) | 99% (active) | 58% | 99% (active) | 99.1% (active) | 28% | 99% (active) | 99.1% (active)
8 | O=Cc1cc(O)ccc1Br | 33% | 96% (active) | 71.3% (active) | 28% | 96% (active) | 76.8% (active) | 37% | 97% (active) | 91.6% (active) | 29% | 58% | 82.7% (active) | 40% | 99% (active) | 89.3% (active) | 32% | 98% (active) | 79.6% (active)
9 | Clc1ccc(-c2cc(-c3cc(-c4ccc(Cl)c(Cl)c4)n[nH]3)[nH]n2)cc1Cl | -2% | 68% | 91% (active) | 6% | 43% | 22.8% | 0% | 67% | 65% | 3% | 60% | 29.7% | -14% | 89% (active) | 22.8% | 19% | 89% (active) | 65%
10 | N#CC(C#N)=C1CCC(CC2CCCCC2)CC1 (configuration not stated) | -117% | 96% (active) | 98.6% (active) | -49% | 96% (active) | 98.6% (active) | -60% | 96% (active) | 98% (active) | -56% | 97% (active) | 98.5% (active) | -58% | 97% (active) | 98% (active) | -92% | 96% (active) | 98.5% (active)
11 | CCOC(=O)CC(NC(=O)c1[nH]cnc1/N=N/N(C)C)C(=O)OCC (configuration not stated) | -24% | 95% (active) | 89.1% (active) | -8% | 97% (active) | 91.5% (active) | -16% | 95% (active) | 90.6% (active) | -11% | 96% (active) | 91% (active) | -12% | 97% (active) | 91.8% (active) | -24% | 97% (active) | 78% (active)
12 | O=c1[nH]c2c([N+](=O)[O-])cc(Cl)cc2nc1/C=C(\O)c1ccccc1 | 17% | 81% (active) | 49.6% | -3% | 65% | 4.65% | 7% | 63% | 66.8% | 4% | 59% | 45.4% | 16% | 77% (active) | -2.5% | -9% | 80% (active) | 83.9% (active)
13 | Cc1ccc(I)c(C(C)(C)O)c1 | 4% | 71% (active) | 94.8% (active) | 4% | 75% (active) | 56.6% | 4% | 77% (active) | 58.6% | 1% | 30% | 30.8% | -1% | 86% (active) | 95.2% (active) | 7% | 91% (active) | 70.2% (active)
14 | CC(=O)OCc1ccc(O)c2ncccc12 | -127% | 74% (active) | 95.7% (active) | -49% | 83% (active) | 94% (active) | -51% | 45% | 54.2% | -44% | 75% (active) | 41% | -56% | 74% (active) | 67.1% | -103% | 54% | 55%
15 | CCC(=O)OCC(=O)c1ccc(-c2ccccc2)cc1 | -9% | -20% | -5.1% | -8% | 1% | -3.7% | -2% | 18% | 3% | 33% | -56% | -5.4% | 36% | 10% | 57.1% | -8% | 1% | -1.05%
16 | CN(C)CC1CCC/C(=C\c2ccc(Cl)cc2)C1=O (configuration not stated) | -15% | 99% (active) | 80.5% (active) | -25% | 99% (active) | 86.8% (active) | -28% | 99% (active) | 92.5% (active) | -25% | 99% (active) | 87% (active) | -38% | 99% (active) | 91.4% (active) | -14% | 99% (active) | 91.3% (active)
17 | Cn1c(N)c(NC(=O)CCl)c(=O)n(C)c1=O | 21% | 20% | 16.4% | 3% | 5% | -5.8% | -13% | -2% | -16.9% | 1% | 2% | 12.8% | 8% | 7% | -2.45% | 7% | 0% | 16.9%
18 | CN(C)C1CCC(N=Nc2cc([N+](=O)[O-])ccc2C(=O)O)CC1 (configuration not stated) | -7% | 55% | 86.2% (active) | 7% | 23% | 56.7% | -2% | 49% | 83.6% (active) | 1% | 18% | 15.6% | 7% | 87% (active) | 94.3% (active) | -1% | 61% | 84.9% (active)
19 | COc1cc(/C=C(\C#N)c2ccc([N+](=O)[O-])cc2)ccc1O | -13% | 1% | 75.4% (active) | -23% | -3% | 51.2% | -16% | -4% | 74% (active) | -5% | 33% | 66.5% | -20% | 50% | 81.7% (active) | -35% | 57% | 64.2%
